Laboratory results taken from PubChem BioAssay AID631 (The Scripps Research Institute Molecular Screening Center, 2007).
In all, about 200,000 compounds went through this assay and about 810 (0.41%) were called active. Shown is part of a subset that was picked to be rich in actives. Values without a mark were called inactive. Cut-off read from the data, not from the text of the source: active = activation above about 19%; inactive = the rest.

target: Peroxisome proliferator-activated receptor gamma (Homo sapiens) (UniProt P37231); assay: PPARgamma agonists recruiting SRC-1 coactivator, primary screen, biochemical (AID 631); details: PPARgamma-SRC-1 coactivator recruitment biochemical assay; at 8 µM; hits give high values;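 note: 0% = DMSO and 100% = reference agonist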
Sequence (P37231 whole entry, looked up): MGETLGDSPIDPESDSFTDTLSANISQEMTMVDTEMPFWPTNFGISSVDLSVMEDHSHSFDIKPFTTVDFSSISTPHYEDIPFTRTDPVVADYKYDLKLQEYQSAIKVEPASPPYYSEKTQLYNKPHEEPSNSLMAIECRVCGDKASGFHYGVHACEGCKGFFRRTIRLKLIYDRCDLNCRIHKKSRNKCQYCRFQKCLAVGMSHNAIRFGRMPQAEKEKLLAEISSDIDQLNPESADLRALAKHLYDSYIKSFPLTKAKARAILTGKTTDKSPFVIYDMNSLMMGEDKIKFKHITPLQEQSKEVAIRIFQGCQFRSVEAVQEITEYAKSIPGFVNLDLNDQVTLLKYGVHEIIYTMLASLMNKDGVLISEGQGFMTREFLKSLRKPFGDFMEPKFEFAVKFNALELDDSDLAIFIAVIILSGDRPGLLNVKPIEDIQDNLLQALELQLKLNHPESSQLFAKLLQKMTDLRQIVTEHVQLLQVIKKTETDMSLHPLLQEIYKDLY

Row | SMILES | activation
1 | Cc1nn2cc(-c3ccc(Cl)cc3)cnc2c1Br | 9.4%
2 | CC(C)N(C(=O)Cn1cc(SCC(=O)N2CCCC2)c2ccccc21)C(C)C | 5.8%
3 | Cc1ccc(-c2nc(C)sc2CC(=O)O)cc1 | -2%
4 | O=c1c2sccc2nc(SCc2cc(=O)n3ccccc3n2)n1-c1ccc(Br)cc1 | 3%
5 | NC(=O)CSc1oc(-c2cccs2)nc1S(=O)(=O)c1ccccc1 | 20.3% (active)
6 | Cc1ccc(C(=O)Cc2nnc(C)s2)cc1 | -2.5%
7 | COC(=O)c1ccc(S(=O)(=O)c2ccc(C(=O)OC)s2)s1 | 26.8% (active)
8 | CCSc1nc(-c2ccc(OC)cc2)cc(-c2ccc(OC)cc2)c1C#N | -1.5%
9 | COc1ccccc1C1/C(=C(/O)c2ccc(C)cc2)C(=O)C(=O)N1Cc1ccco1 (configuration not stated) | 10.8%
10 | CC(=O)Nc1ccc(OCC(=O)NCc2ccc(C)cc2)cc1 | -5.7%
11 | COC(=O)CSc1nccc(-c2cccs2)n1 | 4.8%
12 | CC(Sc1nncn1C)C(=O)Nc1cc(C(F)(F)F)ccc1N1CCOCC1 (configuration not stated) | -2.1%
13 | Cc1ccccc1-c1n[nH]c(=S)n1C | 3.3%
14 | COc1cccc(CNC(=O)CCC2CCCN(C(=O)c3ccoc3C)C2)c1 (configuration not stated) | 11.7%
15 | CN(CCc1cnn(C)c1)Cc1cn(C)nc1-c1ccccc1F | -5.8%
16 | COc1ccc(NS(=O)(=O)c2ccc(O)c(C(=O)OCC(=O)NC3CCCCC3)c2)cc1 | 4.7%
17 | O=C(O)C1C2CC2CN1C(=O)c1ccc(Cl)cc1Cl (configuration not stated) | 4.2%
18 | CCOC(=O)Cc1csc(SCC(=O)NC(C)C23CC4CC(CC(C4)C2)C3)n1 (configuration not stated) | -9%
19 | COc1cccc(NC(=S)NCc2ccco2)c1 | -2.7%
20 | CC(=O)c1ccc(-n2nnnc2SCC(=O)N2CCN(C(=O)c3ccco3)CC2)cc1 | 0.3%
21 | c1csc(-c2nnc(COc3ccc4c(c3)OCO4)o2)c1 | 0.1%
22 | O=C1CN(C(=O)COC(=O)c2cnc(Cl)c(Cl)c2)c2ccccc2N1 | 8.3%
23 | O=c1c2ccccc2c(-c2ccccc2)nn1Cc1ccccc1 | 1%
24 | O=C(O)c1ccc(N/N=C/c2ccc3ncccc3c2)cc1 | 7.5%
25 | Cc1ccc(NC(=O)CC2C(=O)N(Cc3ccccc3)C(=S)N2NC(=O)c2cccc(F)c2)c(C)c1 (configuration not stated) | -0.5%

Row | SMILES | activation
26 | CCCc1nnc(NC(=O)c2cccs2)s1 | -1.6%
27 | CCC(C)(C)NC(=O)C(c1ccccn1)N(C(=O)c1csnn1)c1ccccc1 (configuration not stated) | 3.1%
28 | Clc1ccc(N/N=C/c2cccs2)nn1 | 4.4%
29 | CCCn1c(=S)[nH]c2ccc(C(F)(F)F)cc21 | 7.7%
30 | CCCNC(=O)c1c(Cl)cnn1-c1ccc(C)cc1 | -0.9%
31 | O=C(CSCc1ccc(Cl)cc1)N1CCCCC1 | 2%
32 | COC(=O)c1[nH]c2ccccc2c1NS(=O)(=O)c1ccc(OC)cc1OC | 6.1%
33 | CCOP(=O)(OCC)C(Nc1ccc([N+](=O)[O-])cc1)c1ccc(Cl)cc1 (configuration not stated) | -6.5%
34 | Cc1ccc(NS(=O)(=O)c2cccs2)cc1S(=O)(=O)N1CCCCCC1 | 27.9% (active)
35 | Cc1ccc(Cc2cnc(NC(=O)/C(C#N)=C/c3ccc(-c4cccc([N+](=O)[O-])c4)o3)s2)cc1 | 2.6%
36 | CCOc1ccc(N=Cc2c(O)n(-c3cccc(C)n3)c(=O)c3ccccc23)cc1 | 1.1%
37 | O=C(O)Cc1sc(-c2ccccc2)nc1-c1cccs1 | 28.9% (active)
38 | CCc1nc2ccccc2c(C(=O)OC2CCCCC2=O)c1C (configuration not stated) | 12.2%
39 | CNS(=O)(=O)c1ccc(N2CCCC2=O)c([N+](=O)[O-])c1 | -1.5%
40 | Cc1ccc(-c2cc(C(=O)NCc3cn(C)nc3C)c3cc(Br)ccc3n2)cc1 | 22.7% (active)
41 | COc1cc(C(=O)NCc2nnc(SCC(=O)Nc3nc4ccc(C)cc4s3)o2)cc(OC)c1OC | 4.6%
42 | O=C(NCCOc1ccccc1F)Nc1ccc(Br)cc1 | 3.6%
43 | Cc1n[nH]c(=S)n1/N=C/c1ccc(Br)o1 | 7.5%
44 | CCOC(=O)Cc1cc(=O)[nH]c(=O)[nH]1 | 1.2%
45 | COc1cc(NC(=O)COC(=O)c2cnc(C)cn2)c(C)cc1[N+](=O)[O-] | -1%
46 | CN(C)/C(=N\OC(=O)c1ccccc1)c1nonc1N | 2.5%
47 | CC(C)CC(CC(C)C)=NNC(=O)c1ccc(CSc2nncn2C)cc1 | 9.8%
48 | Cc1ccc(-c2csc(SCC(=O)Nc3cc(C)on3)n2)cc1 | -4%
49 | CC1CN(CCCOc2ccccc2-c2ccccc2)CC(C)O1 (configuration not stated) | 6.7%
50 | CSCCC(=O)N1CCCC(CNC(=O)c2ccccc2Cl)C1 (configuration not stated) | 6%

Row | SMILES | activation
51 | Cc1ccc2nc(-c3cccc(Br)c3)cc(C(=O)Nn3cnnc3)c2c1 | -0.9%
52 | Fc1ccc(COc2cccc(-c3n[nH]c(=S)o3)c2)cc1 | 61.7% (active)
53 | Cc1ccc(-c2ccc(/C=C(\C#N)C(N)=S)o2)c([N+](=O)[O-])c1 | 22.9% (active)
54 | CCCOc1ccc(N/C=C/C(=O)C(C)(C)C)cc1 | 2.3%
55 | Cc1ccc(C(=O)CNc2ccc(F)cc2)cc1 | -3.3%
56 | C=CCn1cc(-c2cccc(C(F)(F)F)c2)cc(C#N)c1=O | 5.6%
57 | COc1ccc(-c2ccc(CCC(=O)O)n2NC(=O)c2ccc(C(C)(C)C)cc2)cc1 | 4.4%
58 | COc1ccc2c(Cl)c(-c3nnco3)sc2c1 | 24.2% (active)
59 | Cn1c(-c2sc3cc(C(F)(F)F)cnc3c2-c2ccccc2)n[nH]c1=S | 36.3% (active)
60 | COCCCNC(=S)NNC(=O)C(O)(c1ccccc1)c1ccccc1 | -2.3%
61 | O=C(Oc1ccccc1)Oc1ccc2c(c1)oc(=O)c1ccccc12 | 33.7% (active)
62 | COc1ccc(-c2nnco2)cc1OC | -4%
63 | CCOc1ccc(N(CC(=O)NCCc2ccc(OC)cc2)S(C)(=O)=O)cc1 | 0.5%
64 | CCc1nnc(NC(=O)c2cccs2)s1 | 1.3%
65 | O=C(O)Cc1sc(-c2ccc(C(=O)O)cc2)nc1-c1ccccc1 | 12.4%
66 | COc1ccc2c(Cl)c(C(=O)NCc3ccco3)sc2c1 | -0.6%
67 | CCOc1cccc(C(=O)Nc2cccnc2)c1 | 4.5%
68 | CC(C)N(Cc1ccccc1)C(=S)Nc1ccc(OC(F)F)cc1 | -4.1%
69 | COc1cccc2c1CCC(NC(C)=O)C2=O (configuration not stated) | 0.5%
70 | N#Cc1c(C(F)(F)F)cc(-c2ccc(Cl)cc2)nc1SCC(=O)O | 3.2%
71 | O=C(NNc1cc(Cl)ccc1Cl)c1cccnc1Cl | 5%
72 | Cc1cc(NC(=O)COC(=O)COc2ccc(Cl)cc2C)c([N+](=O)[O-])cc1C | -2.9%
73 | Cc1cc(C(F)(F)F)n2ncc(-c3ccccc3)c2n1 | -0.8%
74 | Cc1ccc(C(=O)Nc2nnc(-c3cccs3)s2)cc1C | 21.8% (active)
75 | Cc1cc(C)cc(C(=O)N(CCc2ccccc2)C2=CC3CCC(C2)N3C)c1 (configuration not stated) | -4.8%

Row | SMILES | activation
76 | COc1ccccc1CCNC(=O)CSc1nnc2ccc(-c3cccnc3)nn12 | 4.1%
77 | CCn1c(=O)cc(SCC(=O)NCCC2=CCCCC2)c2ccccc21 | 13.8%
78 | CCOC(=O)c1c(N)nn(C(=O)c2ccccc2)c1-c1ccccc1 | 3%
79 | Cc1cc(C)c2cc(CN(Cc3cccs3)Cc3nnnn3CC3CCCO3)c(=O)[nH]c2c1 (configuration not stated) | 23.5% (active)
80 | Cc1nnc(SCCCCSc2nnc(C)c(=O)[nH]2)[nH]c1=O | 4.2%
81 | COc1ccc(/C(O)=C2/C(=O)C(=O)N(c3nc(C)c(C)s3)C2c2ccco2)cc1 (configuration not stated) | 22.1% (active)
82 | COc1cc(OC)c(C2=NOC(C(=O)Nc3c(C)n(C)n(-c4ccccc4)c3=O)C2)cc1Cl (configuration not stated) | 3.3%
83 | Cn1c(CO)cnc1SCc1ccccc1 | 6.4%
84 | O=C(NCCCN1CCN(c2ccc(F)cc2)CC1)Nc1ccc([N+](=O)[O-])cc1 | 11.9%
85 | C=CCNC(=O)CSc1nc2sc(C)c(C)c2c(=O)[nH]1 | 1.1%
86 | CSc1nc2nc(-c3cccc(C(F)(F)F)c3)ccn2n1 | 3.3%
87 | COCCN(C(=O)c1ccccc1F)c1c(N)n(Cc2ccccc2)c(=O)[nH]c1=O | -2.5%
88 | CCOC(=O)CC(=O)CSc1nc(-c2ccccc2)cc(-c2ccc(Cl)cc2)c1C#N | 22.2% (active)
89 | O=C(Nc1nnc(Cc2ccc(Cl)cc2)s1)c1cccnc1 | 0%
90 | COc1cccc(C2SCC(=O)N2c2cccc(C)c2)c1OC (configuration not stated) | 2.3%
91 | CN(C)c1ccc(N/C=C/C(=O)C(F)(F)F)cc1 | 31.5% (active)
92 | Cc1cnc(C(=O)N2CCCC(C(=O)c3ccc(C(F)(F)F)cc3)C2)cn1 (configuration not stated) | 5.6%
93 | CC(C)NC(=O)CSc1ccccc1C(=O)NCc1ccc2c(c1)OCO2 | -1.4%
94 | COCC1CCCN(Cc2nc(-c3ccc4c(c3)OCO4)no2)C1 (configuration not stated) | 10.9%
95 | CCN1CCN(c2cc3nc(C)n(Cc4ccccc4)c(=O)c3cc2NC(=O)c2ccccc2F)CC1 | 3.9%
96 | COc1ccc(Cl)cc1C(=O)NCc1cn(C)nc1C | 0.6%
97 | CCOc1ccc(CCNC(=O)CSc2cc(=O)n(C)c3ccc(Cl)cc23)cc1OCC | 12%
